The full data set covers some 8,800 targets. This sample favours those with a hit. About 0.5% of all pairs of compound and target were hits. Unmarked numbers belong to inactive results.
Columns and labels:
Experiment in all cases: log2 fold change, soluble protein after heating vs DMSO (PISA); higher = thermal stabilisation; K562 lysate, 10 uM; active = over 0.2 and 3.5 SD of the protein, either way, in both replicates (recomputed)
[1] = compound: CS(=O)(=O)CCNCc1ccc(-c2ccc3ncnc(Nc4ccc(OCc5cccc(F)c5)c(Cl)c4)c3c2)o1 [lapatinib]
How it was run: (§1)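 Quantification was by TMTpro 16plex LC-MS/MS with equalised channel sums, applied to the supernatant after 21,000xg for 90 min. Samples were crude K562 extract at 1 mg/mL protein in PBS pH 7.4 with 1 mM MgCl2, treated with 10 μM compound for 30 min, heated for 3 min across 48°C-58°C, pooled and brought to 0.5% NP-40 at 4°C. Values are log-two fold changes in thermal stability relative to solvent controls, from duplicates.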

[2] = compound: CS(=O)(=O)N1CCN(Cc2cc3nc(-c4cccc5[nH]ncc45)nc(N4CCOCC4)c3s2)CC1 [pictilisib]
How it was run: as §1

[3] = compound: C[C@@H](Oc1cc(-c2cnn(C3CCNCC3)c2)cnc1N)c1c(Cl)ccc(F)c1Cl [crizotinib]
How it was run: as §1

[4] = compound: C[C@H](C1=CC=C(C=C1)C(=O)NC2=C3C=CNC3=NC=C2)N
How it was run: as §1

[5] = compound: C[C@H](Nc1ncnc2nc[nH]c12)c1cc2cccc(Cl)c2c(=O)n1-c1ccccc1 [duvelisib]
How it was run: as §1

[6] = compound: Cc1cc(Nc2cc(CN3CCOCC3)c3nc(C)c(Cc4ccc(Cl)cc4F)n3n2)n[nH]1 [gandotinib]
How it was run: as §1

[7] = compound: Cc1cc(Nc2cc(N3CCN(C)CC3)nc(Sc3ccc(NC(=O)C4CC4)cc3)n2)n[nH]1 [tozasertib]
How it was run: as §1

[8] = compound: Cc1ccc(-n2nc(C(C)(C)C)cc2NC(=O)Nc2ccc(OCCN3CCOCC3)c3ccccc23)cc1 [doramapimod]
How it was run: as §1

[9] = compound: Cc1ccc(NC(=O)c2ccc(CN3CC[C@H](N(C)C)C3)c(C(F)(F)F)c2)cc1Nc1nccc(-c2cncnc2)n1 [bafetinib]
How it was run: as §1

[10] = compound: Cc1cccc(CC(=O)N2CCc3c2ccc(-c2cn(C)c4ncnc(N)c24)c3F)n1
How it was run: as §1

Sequence of UniProt Q9NUQ8 (Q9NUQ8 whole entry, looked up): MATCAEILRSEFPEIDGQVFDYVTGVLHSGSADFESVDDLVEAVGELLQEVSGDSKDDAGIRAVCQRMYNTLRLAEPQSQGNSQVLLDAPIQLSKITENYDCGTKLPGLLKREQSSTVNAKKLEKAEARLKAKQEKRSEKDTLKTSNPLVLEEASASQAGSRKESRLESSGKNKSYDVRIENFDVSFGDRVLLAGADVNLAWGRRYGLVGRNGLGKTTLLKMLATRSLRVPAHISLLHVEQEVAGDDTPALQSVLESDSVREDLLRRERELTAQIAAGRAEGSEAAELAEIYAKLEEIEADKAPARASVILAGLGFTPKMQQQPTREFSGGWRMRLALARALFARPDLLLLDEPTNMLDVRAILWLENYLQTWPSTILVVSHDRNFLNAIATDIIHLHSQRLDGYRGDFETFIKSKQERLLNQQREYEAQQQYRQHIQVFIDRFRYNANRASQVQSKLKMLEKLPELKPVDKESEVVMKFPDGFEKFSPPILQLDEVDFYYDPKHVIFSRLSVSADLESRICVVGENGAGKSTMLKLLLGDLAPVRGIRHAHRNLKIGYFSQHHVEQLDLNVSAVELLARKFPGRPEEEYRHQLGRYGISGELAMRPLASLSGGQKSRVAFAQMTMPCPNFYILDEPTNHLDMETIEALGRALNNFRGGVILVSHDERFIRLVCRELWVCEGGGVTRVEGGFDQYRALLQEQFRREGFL
Sequence of UniProt P51825 (P51825 whole entry, looked up): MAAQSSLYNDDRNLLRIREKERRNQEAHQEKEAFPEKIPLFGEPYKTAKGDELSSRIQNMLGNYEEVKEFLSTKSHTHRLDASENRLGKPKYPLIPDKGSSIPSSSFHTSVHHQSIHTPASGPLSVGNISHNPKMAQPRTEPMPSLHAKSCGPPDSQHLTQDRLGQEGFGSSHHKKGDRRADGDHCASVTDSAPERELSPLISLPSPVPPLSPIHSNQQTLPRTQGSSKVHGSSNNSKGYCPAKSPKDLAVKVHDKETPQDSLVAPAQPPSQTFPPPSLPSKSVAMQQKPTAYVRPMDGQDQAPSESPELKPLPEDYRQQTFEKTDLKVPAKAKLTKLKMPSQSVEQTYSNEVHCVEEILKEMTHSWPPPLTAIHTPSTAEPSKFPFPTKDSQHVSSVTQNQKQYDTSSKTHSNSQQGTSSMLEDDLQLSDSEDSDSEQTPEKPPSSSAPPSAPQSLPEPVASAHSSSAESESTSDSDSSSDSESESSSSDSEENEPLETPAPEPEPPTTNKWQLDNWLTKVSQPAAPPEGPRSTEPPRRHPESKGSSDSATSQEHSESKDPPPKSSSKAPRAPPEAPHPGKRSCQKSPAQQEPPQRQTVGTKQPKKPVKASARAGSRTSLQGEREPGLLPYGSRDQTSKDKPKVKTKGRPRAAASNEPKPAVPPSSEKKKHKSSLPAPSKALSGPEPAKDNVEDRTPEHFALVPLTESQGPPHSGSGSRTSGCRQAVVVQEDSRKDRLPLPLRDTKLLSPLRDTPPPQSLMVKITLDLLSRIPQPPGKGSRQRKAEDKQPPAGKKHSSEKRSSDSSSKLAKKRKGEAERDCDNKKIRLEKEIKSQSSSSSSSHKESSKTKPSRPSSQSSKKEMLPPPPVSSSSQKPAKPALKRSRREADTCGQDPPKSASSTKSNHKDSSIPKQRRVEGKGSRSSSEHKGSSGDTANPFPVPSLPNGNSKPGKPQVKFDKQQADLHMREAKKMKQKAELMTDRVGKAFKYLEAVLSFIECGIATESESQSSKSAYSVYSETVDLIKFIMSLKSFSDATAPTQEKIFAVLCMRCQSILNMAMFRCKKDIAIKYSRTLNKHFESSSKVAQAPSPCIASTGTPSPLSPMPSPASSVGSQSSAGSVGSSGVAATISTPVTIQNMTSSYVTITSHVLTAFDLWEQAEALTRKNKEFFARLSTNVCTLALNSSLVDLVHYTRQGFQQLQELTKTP
Sequence of UniProt P08758 (P08758 whole entry, looked up): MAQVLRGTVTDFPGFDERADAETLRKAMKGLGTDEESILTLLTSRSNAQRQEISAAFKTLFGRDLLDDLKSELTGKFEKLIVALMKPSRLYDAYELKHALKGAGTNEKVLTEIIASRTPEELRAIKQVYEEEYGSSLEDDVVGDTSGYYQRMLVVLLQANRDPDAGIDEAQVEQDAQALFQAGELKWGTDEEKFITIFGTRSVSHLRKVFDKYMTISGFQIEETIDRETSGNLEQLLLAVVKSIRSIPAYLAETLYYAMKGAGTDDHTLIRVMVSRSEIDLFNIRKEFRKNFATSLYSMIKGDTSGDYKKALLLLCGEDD
Sequence of UniProt O14617 (O14617 whole entry, looked up): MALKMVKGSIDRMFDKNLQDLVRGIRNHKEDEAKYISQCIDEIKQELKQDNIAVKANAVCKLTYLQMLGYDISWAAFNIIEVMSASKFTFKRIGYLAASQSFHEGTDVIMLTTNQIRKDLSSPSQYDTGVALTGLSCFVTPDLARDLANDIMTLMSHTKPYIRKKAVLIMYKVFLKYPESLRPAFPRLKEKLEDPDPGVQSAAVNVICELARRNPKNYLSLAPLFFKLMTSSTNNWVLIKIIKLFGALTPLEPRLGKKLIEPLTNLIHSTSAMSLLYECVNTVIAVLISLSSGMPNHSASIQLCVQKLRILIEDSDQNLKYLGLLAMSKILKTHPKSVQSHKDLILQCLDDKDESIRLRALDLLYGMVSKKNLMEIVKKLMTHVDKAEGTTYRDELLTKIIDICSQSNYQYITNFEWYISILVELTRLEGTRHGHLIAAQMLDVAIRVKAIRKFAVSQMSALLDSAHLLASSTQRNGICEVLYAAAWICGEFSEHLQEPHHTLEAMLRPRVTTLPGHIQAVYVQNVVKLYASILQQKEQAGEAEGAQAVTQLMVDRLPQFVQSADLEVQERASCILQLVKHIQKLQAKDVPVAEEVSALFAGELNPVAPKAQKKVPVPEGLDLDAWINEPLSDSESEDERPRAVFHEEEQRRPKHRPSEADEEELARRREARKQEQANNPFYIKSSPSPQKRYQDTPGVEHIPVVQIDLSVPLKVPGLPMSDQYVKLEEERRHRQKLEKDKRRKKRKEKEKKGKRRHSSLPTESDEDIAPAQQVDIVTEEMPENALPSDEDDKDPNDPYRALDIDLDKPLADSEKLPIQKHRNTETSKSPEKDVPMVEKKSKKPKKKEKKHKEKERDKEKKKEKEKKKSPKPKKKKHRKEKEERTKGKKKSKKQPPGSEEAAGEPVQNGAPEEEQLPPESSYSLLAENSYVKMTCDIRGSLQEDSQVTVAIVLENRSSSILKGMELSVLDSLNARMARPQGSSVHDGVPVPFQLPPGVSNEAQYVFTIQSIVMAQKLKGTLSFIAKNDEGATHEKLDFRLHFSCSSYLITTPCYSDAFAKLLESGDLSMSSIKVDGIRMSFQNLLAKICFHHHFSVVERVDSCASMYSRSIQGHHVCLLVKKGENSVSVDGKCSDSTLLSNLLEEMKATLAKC
Sequence of UniProt P28288 (P28288 whole entry, looked up): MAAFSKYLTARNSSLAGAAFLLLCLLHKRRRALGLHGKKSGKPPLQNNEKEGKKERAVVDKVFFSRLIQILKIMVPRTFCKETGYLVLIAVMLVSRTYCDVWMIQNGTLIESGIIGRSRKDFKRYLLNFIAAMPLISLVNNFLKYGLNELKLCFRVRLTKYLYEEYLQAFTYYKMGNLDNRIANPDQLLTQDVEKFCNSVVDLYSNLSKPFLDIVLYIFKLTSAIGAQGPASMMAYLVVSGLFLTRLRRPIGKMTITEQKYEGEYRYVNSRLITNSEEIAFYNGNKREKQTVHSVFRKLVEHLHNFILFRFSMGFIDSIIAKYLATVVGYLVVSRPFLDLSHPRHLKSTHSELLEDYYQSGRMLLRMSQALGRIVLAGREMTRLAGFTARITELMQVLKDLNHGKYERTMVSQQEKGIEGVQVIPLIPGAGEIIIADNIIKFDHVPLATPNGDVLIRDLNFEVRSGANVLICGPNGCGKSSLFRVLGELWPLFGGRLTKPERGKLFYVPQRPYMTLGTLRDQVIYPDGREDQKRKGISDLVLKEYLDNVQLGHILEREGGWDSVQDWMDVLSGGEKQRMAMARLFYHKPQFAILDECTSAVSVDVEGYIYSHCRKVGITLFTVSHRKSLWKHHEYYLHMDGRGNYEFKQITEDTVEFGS
Sequence of UniProt P05091 (P05091 whole entry, looked up): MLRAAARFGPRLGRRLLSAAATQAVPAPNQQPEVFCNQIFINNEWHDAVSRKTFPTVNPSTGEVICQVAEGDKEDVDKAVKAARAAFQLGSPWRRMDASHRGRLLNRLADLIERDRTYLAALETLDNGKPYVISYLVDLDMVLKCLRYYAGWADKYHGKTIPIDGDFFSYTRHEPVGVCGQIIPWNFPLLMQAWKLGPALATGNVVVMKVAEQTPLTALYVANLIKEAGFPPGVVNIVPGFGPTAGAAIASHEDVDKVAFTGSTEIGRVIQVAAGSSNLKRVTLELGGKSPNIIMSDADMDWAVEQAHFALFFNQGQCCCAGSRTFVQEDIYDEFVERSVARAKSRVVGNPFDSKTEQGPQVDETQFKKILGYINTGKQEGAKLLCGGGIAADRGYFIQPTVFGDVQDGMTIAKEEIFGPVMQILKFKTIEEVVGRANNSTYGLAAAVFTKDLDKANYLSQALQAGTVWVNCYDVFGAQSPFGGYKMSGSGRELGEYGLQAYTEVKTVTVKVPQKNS
Sequence of UniProt Q99943 (Q99943 whole entry, looked up): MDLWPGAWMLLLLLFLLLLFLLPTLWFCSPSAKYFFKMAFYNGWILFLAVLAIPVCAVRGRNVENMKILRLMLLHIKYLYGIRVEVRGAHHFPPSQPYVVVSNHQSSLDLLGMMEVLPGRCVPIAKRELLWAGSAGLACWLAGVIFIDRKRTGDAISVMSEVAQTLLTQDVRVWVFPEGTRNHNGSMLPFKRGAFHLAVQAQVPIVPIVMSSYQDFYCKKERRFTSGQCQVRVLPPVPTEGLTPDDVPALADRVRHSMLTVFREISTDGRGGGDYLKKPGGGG

Target	log2 fold change [1]	log2 fold change [2]	log2 fold change [3]	log2 fold change [4]	log2 fold change [5]	log2 fold change [6]	log2 fold change [7]	log2 fold change [8]	log2 fold change [9]	log2 fold change [10]
AMPD3 isoform 4 (UniProt Q01432)	0.037	-0.015	0.014	0.109	-0.053	-0.057	0.001	0.002	-0.002	-0.047
AGPAT1 (UniProt Q99943)	-0.122	0.009	-0.029	-0.019	0.009	-0.034	0.041	0.028	-0.057	0.091
ABHD17B (UniProt Q5VST6)	0.075	-0.076	-0.051	0.01	0.026	-0.012	-0.513 (active)	-0.026	0.01	0.183
ASPH (UniProt Q12797)	-0.035	-0.012	-0.025	0.048	-0.022	-0.04	0.037	0.008	0.029	0.005
ADK (UniProt P55263)	0.154	0.169	0.235	-0.007	0.059	0.532 (active)	-0.005	0.014	0.292	-0.064
ARL15 (UniProt Q9NXU5)	-0.001	0.097	0	0.682 (active)	-0.004	-0.098	0.023	0.06	0.225	-0.118
ABCD3 (UniProt P28288)	0.179	-0.019	-0.063	0.014	0.019	0.079	0.098	-0.002	0.027	-0.006
AFF1 isoform 2 (UniProt P51825)	-0.055	-0.063	0.005	-0.396 (active)	0.067	0.341	0.066	0.064	-0.04	0.696 (active)
ABCC5 (UniProt O15440)	0.013	0.13	0.014	-0.038	-0.045	0.043	-0.016	0.081	-0.117	0.045
ALKBH4 (UniProt Q9NXW9)	-0.02	0.003	0.04	-0.055	0.035	-0.019	0.047	-0.018	-0.108	-0.028
ARHGEF2 (UniProt Q92974)	0.014	0.005	-0.016	0.006	-0.017	0.025	0.018	0.089	-0.045	0.04
AHCYL1 (UniProt O43865)	-0.001	0.008	-0.028	-0.012	0.043	-0.067	-0.031	0.013	-0.047	0.001
ABCF3 (UniProt Q9NUQ8)	-0.019	0.006	-0.033	0.02	0.018	-0.075	0.063	0.011	-0.062	0.017
APEX1 (UniProt P27695)	0.022	0.039	-0.01	0.352 (active)	-0.025	-0.042	-0.029	-0.045	0.106	-0.067
AKR1B1 (UniProt P15121)	-0.009	0.006	0.065	-0.102	-0.006	0.037	-0.014	-0.022	0.011	0.006
ARHGEF1 (UniProt M0QZR4)	0.006	-0.011	-0.041	-0.038	-0.007	-0.012	0.029	0.02	-0.019	0.106
ALDH2 (UniProt P05091)	0	0	-0.02	-0.012	-0.03	0.011	0.023	-0.023	0.017	-0.077
ACBD6 (UniProt Q9BR61)	-0.002	0.01	-0.04	-0.036	0.063	-0.01	-0.051	-0.024	-0.047	0.006
ANKRD52 (UniProt Q8NB46)	-0.133	-0.036	-0.11	-0.004	0.01	0.012	0	0.001	-0.071	0.034
AP3D1 isoform 5 (UniProt O14617)	0.008	0.01	-0.02	-0.061	0.023	0.05	0.019	0.059	-0.042	0.081
ASNS (UniProt P08243)	-0.019	-0.012	-0.042	0.013	-0.001	-0.051	0.011	-0.01	-0.033	0.002
ARMCX3 (UniProt Q9UH62)	-0.058	0.005	-0.076	0.078	0.064	-0.064	0.005	-0.003	-0.044	0.032
ALDH5A1 isoform 2 (UniProt P51649)	-0.012	-0.049	-0.044	0	-0.056	-0.059	0.005	-0.011	0.008	-0.035
ACSL1 (UniProt P33121)	-0.03	-0.094	-0.115	0.021	0.043	-0.049	0.033	0.053	-0.038	0.061
ACADS (UniProt P16219)	-0.004	-0.018	-0.027	-0.026	-0.003	0.016	-0.013	0.008	0.037	0.034
ANXA5 (UniProt P08758)	0.005	-0.009	0.046	0.059	-0.028	-0.119	0.019	0.015	-0.018	-0.065
ADAR isoform 4 (UniProt P55265)	0.023	-0.135	0	0.01	0.016	-0.038	0.016	0.069	-0.16	0.028
